Measured values: PubChem BioAssay AID2314 (National Center for Advancing Translational Sciences (NCATS), 2010)
Out of some 300,000 compounds screened, about 37,000 (12%) were called active. This is one part of a sample in which actives are shown more often than they occur. Rule as the data show it: active = max response mostly above about 13% (no sharp cut-off); inactive = mostly below about 14%.

Assay: Cycloheximide Counterscreen for Small Molecule Inhibitors of Shiga Toxin; also: read at 38.3 µM for the half of the compounds with a filed dose; 0% is about no effect
Settings: cell reporter, cycloheximide protein synthesis inhibition counterscreen; hits give high values

SMILES | max response
CC1=C(C)CC(C(=O)NC(C)CCc2ccccc2)C(C(=O)O)C1 (configuration not stated) | 12.4% (inactive)
COc1ccccc1NC(=O)N1CCCC1C(=O)NCc1cccs1 (configuration not stated) | 4.62% (inactive)
O=C(NCCN1CCOCC1)/C(=C/c1ccc(F)cc1)NC(=O)c1ccccc1 | -4.36% (inactive)
Cc1ccc(NC(=O)CSc2sc3c(O)cc(=O)[nH]c3c2C#N)cc1C | -5.26% (inactive)
CCOC(=O)C1(Cc2cccc(OC)c2)CCCN(C(=O)CCSC)C1 (configuration not stated) | 28.4% (active)
Cc1cccc(-c2noc(CCC(=O)NC3CCCC3)n2)c1 | 2.28% (inactive)
Cc1c(CCC(=O)O)c(=O)oc2c(C)c(OCc3ccccc3Cl)ccc12 | 1.9% (inactive)
CCn1nc(C(=O)OCC(=O)N2c3ccccc3CC2C)c2ccccc2c1=O (configuration not stated) | -2.9% (inactive)
CCNC(=S)NNC(=O)Cc1ccccc1 | -1.87% (inactive)
COc1ccccc1/C=C/C1=NC(=C\N(C)C)/C(=O)O1 | 10.1% (active)
O=S(=O)(Nc1nccs1)c1ccc2c(c1)OCCO2 | 13.4% (inactive)
COCCCn1c(-c2cccs2)nc2nc3ccccc3nc21 | 8.97% (inactive)
COc1ccc(C(=O)NC2CC2)cc1OC1CCN(C/C=C/c2ccccc2)CC1 | 2.49% (inactive)
COc1ccc(NC(=O)C(C)N2c3cccc4cccc(c34)S2(=O)=O)c(OC)c1 (configuration not stated) | -5.29% (inactive)
COc1nnc(-c2ccc(C)c(S(=O)(=O)N(C)C)c2)c2ccccc12 | 0.699% (inactive)
CN(c1ccccc1)S(=O)(=O)c1cc(C(=O)Nc2nc3ccccc3[nH]2)ccc1Cl | 16.5% (active)
COc1ccc(CCNC(=O)CN2C(=O)CCSc3ccccc32)c(OC)c1 | -1.78% (inactive)
COc1ccccc1CN(C)C(=O)c1cc2ccccc2o1 | 7.81% (inactive)
CCN(CCCNC(=O)c1ccc2c(c1)NC(=O)CN2C)c1cccc(C)c1 | -2.58% (inactive)
O=C(NCC1COc2ccccc2O1)C1(c2ccccc2)CCCC1 (configuration not stated) | -2.77% (inactive)
CCOc1ccc(S(=O)(=O)Nc2nc3cc(OC)ccc3s2)cc1 | -4.35% (inactive)
O=C(Nc1cc(C(=O)Nc2ccc(S(=O)(=O)O)cc2)cc(C(=O)Nc2ccc(S(=O)(=O)O)cc2)c1)Nc1cc(C(=O)Nc2ccc(S(=O)(=O)O)cc2)cc(C(=O)Nc2ccc(S(=O)(=O)O)cc2)c1 | -6.6% (inactive)
O=C(NCc1ccccc1)C1=C[C@@H](C2CCCCC2)C[C@@H](OCc2ccc(CO)cc2)O1 | -2.03% (inactive)
O=C(CCn1c(=S)[nH]c2cc3c(cc2c1=O)OCO3)NCc1ccc(Cl)cc1 | 12.5% (inactive)

SMILES | max response
CC(NC(=O)c1cccc2ccccc12)c1ccc2c(c1)CCCC2 (configuration not stated) | -1.47% (inactive)
COc1ccccc1OCCNC(=O)CCNC(=O)c1ccccc1Cl | 5.13% (inactive)
Cc1ccc(C)c(S(=O)(=O)Nc2cc(C)on2)c1 | -1.71% (inactive)
Cc1cc(C)c2nc3nc(C)cc(C)c3c(N)c2c1 | 15.1% (active)
c1ccc(-c2csc(N3CCc4ccccc4C3)n2)cc1 | 36.5% (active)
CC(C)CC(CC(C)C)=NNC(=O)c1ccc(CSc2nncn2C)cc1 | -1.48% (inactive)
CC(=O)N1c2ccc(S(=O)(=O)N3CCCC(C(=O)Nc4cccc(Cl)c4)C3)cc2CC1C (configuration not stated) | -3.38% (inactive)
Cc1oc2cc3oc(=O)ccc3cc2c1C | 25.5% (active)
COCCCNC(NC(=O)c1ccc(C)cc1)C(Cl)(Cl)Cl (configuration not stated) | 0.737% (inactive)
CCOC(=O)C1=C(c2ccccc2)NC(=O)NC1c1cc(OCC)c(O)c([N+](=O)[O-])c1 (configuration not stated) | -1.22% (inactive)
Cc1nnc(SCc2nc3ccccc3nc2C)s1 | -3.4% (inactive)
Nc1nc(SCc2cccc(Br)c2)n[nH]1 | 0.308% (inactive)
S=C(NCCCc1ccccc1)Nc1ccc(Br)cc1 | 9.21% (inactive)
CC(CN1CCOCC1)OC(=O)c1ccc(C(C)(C)C)cc1 (configuration not stated) | 16.4% (active)
CC(NC(=O)C(=O)NN=C1CCC(C(C)(C)C)CC1)c1ccccc1 (configuration not stated) | 1.38% (inactive)
O=C(CCn1c(SCC(=O)c2ccccc2)nc2ccccc2c1=O)NCc1ccc(F)cc1 | -3.48% (inactive)
COC(=O)C1=CN(c2ccc(F)c(F)c2)C=C(C(=O)OC)C1c1ccc([N+](=O)[O-])cc1 | 4.1% (inactive)
O=C(c1ccc(OC2CCN(C(=O)c3cccnc3)CC2)cc1)N1CCCCCC1 | -1.68% (inactive)
Cc1cccc(NC(=O)C2CCCN(C(=O)NCc3ccccc3)C2)c1C (configuration not stated) | 1.32% (inactive)
O=C(COc1ccccc1)Nc1ccc(N2CCN(C(=O)c3cccs3)CC2)cc1 | -1.71% (inactive)
O=C(CNCc1ccc(Cl)cc1)Nc1cccc(C(=O)O)c1 | -7.34% (inactive)
O=C(Nc1ccc2nccnc2c1)c1ccco1 | 36.2% (active)
COc1ccc(S(=O)(=O)NCCc2cc3ccc(C)c(C)c3[nH]c2=O)cc1 | -6.24% (inactive)
